{"source": "PubChem BioAssay AID686978", "about": "(National Center for Advancing Translational Sciences (NCATS), 2013)", "note": "Several values for one entry are separate records, joined by “and”; a condition that tells them apart may be missing. Equal values may be shown once. Screen size: about 420,000 compounds; about 64,000 (15%) were called active. Inconclusive results (about 27%) are left out. The entries come from a sample that favours actives as a whole. Values without a mark were called inactive. The call rests on the fitted dose curve; in most records, active means well fitted inhibition curve with a large enough effect; inconclusive means small, poorly fitted or top-dose-only effect; inactive means flat fitted curve, though single readings scatter. On the % scale 0 is the no-effect control and ±100 the full control effect; potency means the concentration at half of the fitted maximal effect."}
{"assay": "qHTS for Inhibitors of human tyrosyl-DNA phosphodiesterase 1 (TDP1): qHTS in cells in absence of CPT; further: nearly all actives have a fitted effect of over 55% in size", "conditions": "DT40 Tdp1-/- hTDP1 cells, no CPT, ATP luminescence, 48 h; series mostly up to 46.2 µM; activity change, negative = growth inhibition: at the top concentration", "how_it_was_run": "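Camptothecin absent (DMSO only). Human TDP1-complemented DT40 knockout cells, 400 cells/well, 37 °C for minimum 48 hr; ATP measured via CellTiter-Glo, 30 min dark incubation, luminescence.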"}
{"smiles": "CN(C(=O)CSc1nc2ccc(NC(=O)COc3ccccc3)cc2s1)c1ccccc1", "Potency": "11.6 µM (active)"}
{"smiles": "CCC(=NCc1ccco1)c1c(O)n(Cc2ccccc2)c(=O)[nH]c1=O", "activity change, negative = growth inhibition": "-23.7%"}
{"smiles": "COc1ccc(-c2nn(CCC#N)cc2C(=O)Nc2ccc(C(C)=O)cc2)cc1", "activity change, negative = growth inhibition": "5.46%"}
{"smiles": "CC1CCC(N(C)C2CCN(C)CC2)CC1", "note": "(centres undefined)", "activity change, negative = growth inhibition": "-18.5%"}
{"smiles": "CN1CCC(OC(=O)c2cccc(F)c2)CC1", "activity change, negative = growth inhibition": "-23.6%"}
{"smiles": "CCOP(=O)(OCC)C(NC(=O)c1ccc(OC)cc1)C(Cl)(Cl)Cl", "note": "(centres undefined)", "activity change, negative = growth inhibition": "-5.09%"}
{"smiles": "CCC(=O)OC(Cc1ccccc1)(c1ccccc1)C(C)CN(C)C", "note": "(centres undefined)", "activity change, negative = growth inhibition": "-21.9%"}
{"smiles": "Cc1ccc(S(=O)(=O)N(C)c2ccc(C(=O)NCC3(N(C)C)CCCCC3)cc2)cc1", "activity change, negative = growth inhibition": "-11.7%"}
{"smiles": "COc1ccccc1OC(=O)c1ccc(C)c(S(=O)(=O)N2CCOCC2)c1", "activity change, negative = growth inhibition": "-10.1%"}
{"smiles": "Cc1ccc(Cl)cc1N1CCN(C(=O)C2CCC(CNS(=O)(=O)c3cccs3)CC2)CC1", "note": "(centres undefined)", "Potency": "18.4 µM (active)"}
{"smiles": "CC(C)c1c(CN(C)C(C)Cc2ccccc2)n(C)n(-c2ccccc2)c1=O", "note": "(centres undefined)", "activity change, negative = growth inhibition": "6.62% [at 21.1 µM]"}
{"smiles": "CC1CNCCN1c1ccc(Cl)cc1", "note": "(centres undefined)", "activity change, negative = growth inhibition": "-20.8%"}
{"smiles": "CN(c1ccccc1)c1ccc([N+](=O)[O-])c2nonc12", "Potency": "16.4 µM (active)"}
{"smiles": "COc1cc(-n2c(=S)[nH]c3ccc(C)cc3c2=O)c(Cl)cc1Cl", "Potency": "18.4 µM (active)"}
{"smiles": "C[C@@]12CCC3C(CC[C@@H]4CC(O)CC[C@@]34C)C1CCC2O", "note": "(some centres undefined)", "activity change, negative = growth inhibition": "7.33%"}
{"smiles": "CC(=O)c1ccc(S(=O)(=O)N2CCN(c3nc4c(C)c(C)ccc4cc3C#N)CC2)cc1", "Potency": "12.6 µM (active)"}
{"smiles": "CCOC(=O)C(O)(c1ccc(N)c(OC)c1)C(F)(F)F", "note": "(centres undefined)", "activity change, negative = growth inhibition": "-3.69%"}
{"smiles": "COc1cccc(-c2nc3ccc(N4CCN(C)CC4)cc3[nH]2)c1", "Potency": "inactive"}
{"smiles": "CCN1CCN(C(=O)Cc2coc3cc(C)cc(C)c23)CC1", "activity change, negative = growth inhibition": "-10.5%"}
{"smiles": "CC(=O)N1CN2CN(C(C)=O)CC(C(=O)c3ccc(Br)cc3)(C2)C1", "activity change, negative = growth inhibition": "9.67%"}
{"smiles": "CCOC(=O)[C@]12Cc3ccccc3[C@H]1N(C1CCCCC1)C(=O)c1cc(OC)ccc12", "Potency": "3.66 µM (active)"}
{"smiles": "CCC(C)(O)C(=O)OC1C(=O)OC2CC3C(C)=CC(=O)C(O)C3(C)C3C4(O)OCC23C1C(C)C4O", "note": "(centres undefined)", "Potency": "0.13 µM (active)"}
{"smiles": "c1csc(CN2CC3(CCNCC3)C2)n1", "activity change, negative = growth inhibition": "-19.2%"}
{"smiles": "O=C1CC(=O)N(Cc2ccccc2)C(=O)N1CCCCCCN1C(=O)CC(=O)N(Cc2ccccc2)C1=O", "activity change, negative = growth inhibition": "2.08%"}
{"smiles": "O=C1NCN(c2ccccc2)C12CCN(C(c1cccs1)c1nnnn1C1CCCCC1)CC2", "note": "(centres undefined)", "Potency": "16.4 µM (active)"}
{"smiles": "COC(=O)[C@@]12C[C@@H](CC(=O)NCc3cccc(C(F)(F)F)c3)C(=O)N(Cc3ccco3)C1=CCC(C)(C)C2", "Potency": "13 µM (active)"}
{"smiles": "CCc1ccccc1NC(=O)c1sc2nc3c(cc2c1N)CN(Cc1ccccc1)CC3", "Potency": "5.8 µM (active)"}
{"smiles": "CC(C)(Cc1c[nH]c2ccc(Cl)cc12)NCCOc1ccccc1OCC1CC1", "Potency": "26.6 µM (active) and 5.17 µM (active)"}
{"smiles": "Fc1cccc(F)c1CN1CCN(Cc2c(F)cccc2F)CC1", "activity change, negative = growth inhibition": "-22%"}
{"smiles": "COc1ccccc1N=Nc1c(O)[nH]c(=S)[nH]c1=O", "activity change, negative = growth inhibition": "-17.8%"}
{"smiles": "O=C(c1cc(S(=O)(=O)N2CCOCC2)ccc1F)N1CCC2(CC1)OCCO2", "activity change, negative = growth inhibition": "-19.4%"}
{"smiles": "CN1CCN(C(=O)O[C@@H]2c3nccnc3C(=O)N2c2ccc(Cl)cn2)CC1", "activity change, negative = growth inhibition": "-14.9%"}
{"smiles": "CC(=NCc1ccc2c(c1)OCO2)c1c(O)[nH]c(=O)[nH]c1=O", "activity change, negative = growth inhibition": "-20.8%"}
{"smiles": "O=C(C1CCN(S(=O)(=O)c2ccc(Br)s2)CC1)N1CCN(c2ccccc2)CC1", "Potency": "20.6 µM (active)"}
{"smiles": "CCOc1ccc(-c2cc(C)[n+](CCN(CC)CC)c(-c3ccc(OCC)cc3)c2)cc1", "Potency": "0.184 µM (active)"}
{"smiles": "CC(=CCOc1ccc2ccc(=O)oc2c1)C1=CC(=O)C(C)(C)O1", "Potency": "3.26 µM (active)"}
{"smiles": "CCCCC(=O)N/N=C/c1c(O)n(CC)c(=S)n(CC)c1=O", "Potency": "10.3 µM (active)"}
{"smiles": "COC1=C[C@]23CCCN2CCc2cc4c(cc2[C@@H]3[C@@H]1O)OCO4", "activity change, negative = growth inhibition": "-13.2% [at 9.04 µM]"}
{"smiles": "COc1ccc(CNC(=O)c2cc3c(-c4ccccc4F)nn(C)c3s2)c(OC)c1", "Potency": "6.51 µM (active)"}
{"smiles": "CC(C)(C)[C@]1(O)C[C@@H]2OC(=O)C[C@@]23C(=O)O[C@@H]2OC(=O)[C@H](O)[C@]213", "Potency": "inactive"}
{"smiles": "COC(=O)C1=C(c2ccc(Cl)c(C(F)(F)F)c2)C[C@@H]2CC[C@H]1N2C(=O)NC(C)C", "Potency": "20.6 µM (active)"}
{"smiles": "CC(=O)NCC1=C(c2ccc3ccccc3c2)C[C@@H]2CC[C@H]1N2Cc1ccco1", "Potency": "23.1 µM (active)"}
{"smiles": "CN(C)C(=O)Oc1cc(=O)n2c3c(cccc13)CCC2", "activity change, negative = growth inhibition": "-22.8%"}
{"smiles": "Cc1cc(C(=O)OCC(=O)Nc2c(F)cccc2F)c(C)n1C1CC1", "activity change, negative = growth inhibition": "2.09%"}
{"smiles": "CNC(=S)N/N=C1\\C2CN3CCN(C2)CC1(c1ccccc1)C3", "activity change, negative = growth inhibition": "6.18%"}
{"smiles": "CCn1cc2nc(SCc3ccccc3Cl)n(CCc3ccccc3)c(=O)c2n1", "Potency": "20.6 µM (active)"}
{"smiles": "O=Cc1cn(Cc2ccc(F)cc2Cl)c2ccccc12", "Potency": "18.4 µM (active)"}
{"smiles": "CCC/C(=N\\O)c1c[nH]c2ccccc12", "activity change, negative = growth inhibition": "-19.1%"}
{"smiles": "O=C(CSC1c2ccccc2-c2ccccc21)N/N=C/c1ccccc1", "activity change, negative = growth inhibition": "-16.6%"}
{"smiles": "COC(=O)C1=C(c2cc3ccccc3s2)C[C@@H]2CC[C@H]1N2C(=O)NCCO", "activity change, negative = growth inhibition": "-0.15%"}
{"smiles": "Cc1cc(C=C2C(=O)NC(=O)NC2=O)c(C)n1-c1ccncc1", "activity change, negative = growth inhibition": "-8.31%"}
{"smiles": "CCNc1nc2[nH]c(=O)c3c(c2s1)OC(N)=C(C#N)C3c1cccs1", "note": "(centres undefined)", "activity change, negative = growth inhibition": "-27.5%"}
{"smiles": "c1ccc2sc(C3CCCNC3)nc2c1", "note": "(centres undefined)", "activity change, negative = growth inhibition": "-13%"}
{"smiles": "CC(=O)Cc1ccc(OC(C)C)cc1", "activity change, negative = growth inhibition": "-10.7%"}
{"smiles": "COc1cccc(C(c2nnnn2-c2ccc3c(c2)OCCO3)N2CCC3(CC2)C(=O)NCN3c2ccccc2)c1OC", "note": "(centres undefined)", "Potency": "16.4 µM (active)"}
{"smiles": "CC(=O)c1c(O)c(C)c(O)c(Cc2c(O)c3c(c(C(=O)/C=C/c4ccccc4)c2O)OC(C)(C)C=C3)c1O", "Potency": "8.91 µM (active) and 19.8 µM (active) and 13.3 µM (active)"}
{"smiles": "CN(C)P(=S)(Nc1ccccc1)C(Cl)(Cl)Cl", "note": "(centres undefined)", "activity change, negative = growth inhibition": "-28.9%"}
{"smiles": "CN1CCN(/N=C/c2c[nH]c3ccccc23)CC1", "activity change, negative = growth inhibition": "2.07%"}
{"smiles": "CC(Cc1cccs1)NCc1ccc(Cl)cc1", "note": "(centres undefined)", "activity change, negative = growth inhibition": "4.2%"}
